Assay outcomes from PubChem.
Pf Dd2 inh – Plasmodium falciparum Dd2 growth inhibition | 120,000 tested, 4.3% active | P. falciparum Dd2 growth, SYBR Green, 72 h | AID 1347417 | Potency, µM (titrated, usually from 28.9 µM), without a hit: at the highest dose activity, negative = inhibition, actives largely listed as inhibitors; active = well fitted inhibition curve with a large enough effect;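 note: plate controls were DMSO vehicle for no effect and reference drug for full effect; nearly all actives have a fitted effect of over 65% in size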
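Infected erythrocytes (Dd2, 0.3% parasitemia, 2.5% hematocrit final) are added to compound in RPMI-1640/Albumax II medium, grown 72 h at 37C in low oxygen, then lysed with saponin/Triton-X containing SYBR Green and read by fluorescence.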
The depositor's hits bear a star; [ ] = remark or other dose. Many of the other results were omitted from the sample, so hits are more common in it than they were. Potency is the fitted concentration of half-maximal effect.

What do the screens show for `COc1ccc(-c2ccc3onc(C)c3n2)cc1OC`?
Pf Dd2 inh: 11%[44.1 µM]

Results for COc1ccc(Cl)cc1NC(=O)c1c(OC)cc(=O)n2c1CCCC2 ?
Pf Dd2 inh: 50%

Results for Cc1ccc(Cl)cc1NC(=O)C1CCC(CNS(=O)(=O)c2cccc3nsnc23)CC1 (configuration not stated) ?
Pf Dd2 inh: 3.5µM*

What do the screens show for `CCOc1ccccc1NC(=O)Cn1c(=O)n(Cc2ccco2)c(=O)c2cccnc21`?
Pf Dd2 inh: 11µM*

Results for COc1ccc(OC)c(S(=O)(=O)N2CCOCCNC(=O)[C@@H]3CCC[C@@H]32)c1 ?
Pf Dd2 inh: 44%

What do the screens show for `CCOC(=O)c1c(C)oc2nc(C)nc(N3CCN(c4ccc(C)cc4C)CC3)c12`?
Pf Dd2 inh: 1%

What do the screens show for `Cc1ccc(CNC(=O)c2cnn(-c3ccc(F)cc3F)c2C2CCN(C(=O)OC(C)(C)C)CC2)cc1`?
Pf Dd2 inh: 11µM*

Results for O=C1N[C@@H]2CCN(C(=O)c3ccc(-c4ccccc4)cc3)[C@@H]2C(=O)N1c1ccc(F)cc1 ?
Pf Dd2 inh: inactive

How did COCCNC(=O)C1COC2(CCN(C(=O)c3cccs3)CC2)N1C(=O)c1ccccc1 (configuration not stated) do in these assays?
Pf Dd2 inh: 21%

Results for CNC(=O)CCn1ncc2cc(OCc3ccccc3-c3cc(F)ccc3C)ccc21 ?
Pf Dd2 inh: 3.2µM*

How did COCCn1cc2c3c(cccc31)CN(C(=O)c1cccc(Cl)c1)CC2 do in these assays?
Pf Dd2 inh: -1%

How did Cc1cc(OC2CN([S+](=O)([O-])c3ccc(C(F)(F)F)cc3)C2)ccc1F do in these assays?
Pf Dd2 inh: -7%

Results for CC1CCC2(CC1)NC(=O)N(CC(=O)Nc1cc(F)cc(F)c1)C2=O (configuration not stated) ?
Pf Dd2 inh: inactive

Results for CCOCCNc1ncnc2c1CN(c1ccc(C)cc1)C(=O)CN2C ?
Pf Dd2 inh: 13%

Results for COCc1nc(CCNC(=O)c2sc(C)nc2C)no1 ?
Pf Dd2 inh: 54%

What do the screens show for `Cn1nccc1C(=O)NCc1ccc2c(c1)CCN2C(=O)c1ccc(F)cc1`?
Pf Dd2 inh: inactive

How did O=C1N(c2ccccc2)C[C@H]2CN(C3CCOCC3)CCN12 do in these assays?
Pf Dd2 inh: 31%[44.1 µM]

Results for Cc1nn(-c2ccccn2)c(C)c1[C@@H]1C=C[C@@H](NC(=O)NCc2ccccc2)C1 ?
Pf Dd2 inh: inactive

What do the screens show for `OCCCn1cnc2cc(-n3ccnc3-c3cc4n(n3)CCNC4)ccc21`?
Pf Dd2 inh: 1%

Results for COc1cccc(NS(=O)(=O)c2ccc3c(c2)[C@H]2C=CC[C@H]2[C@@H](c2ccccc2Cl)N3)c1 ?
Pf Dd2 inh: 10µM*

Results for COC[C@H]1C[C@@H](NC(=O)c2ccc(C(F)(F)F)cc2)[C@H](O)[C@@H]1O ?
Pf Dd2 inh: -5%[44.1 µM]

How did COC[C@@H]1CN(C(=O)c2ccc(OC)cc2OC)C[C@H]1C(N)=O do in these assays?
Pf Dd2 inh: 16%

What do the screens show for `O=C(c1ccc2nc[nH]c2c1)N1CCC(CO)(CCCc2ccccc2)CC1`?
Pf Dd2 inh: 13%

Results for COc1ccc(-n2c(/C=C\c3ccccc3F)nc3ccccc3c2=O)cc1OC ?
Pf Dd2 inh: inactive

What do the screens show for `CCN1C(=O)C2(CCN(C(=O)c3c(C)noc3C)CC2)c2ccccc21`?
Pf Dd2 inh: 3.5µM*

What do the screens show for `O=C(NCc1cccc(Cl)c1)c1ccc2nc(N3CCCCC3)sc2c1`?
Pf Dd2 inh: inactive

Results for Cn1cc(-c2ccc(O)c(F)c2)c2nc(CN3CCOCC3)cn2c1=O ?
Pf Dd2 inh: -16%[44.1 µM]

How did COc1ccccc1CN1CCc2nc(C(=O)N3CCOCC3)oc2CC1 do in these assays?
Pf Dd2 inh: -6%[44.1 µM]

What do the screens show for `Cc1ccc(S(=O)(=O)c2nnn3c2nc(NC(C)c2ccccc2)c2sccc23)cc1` (configuration not stated)?
Pf Dd2 inh: 10µM*

How did COc1cccc(-c2cc(-c3c(C)noc3C)c3cncn3c2)c1OC do in these assays?
Pf Dd2 inh: -19%[44.1 µM]

How did Cc1cnc(C(=O)NC2C[C@H]3CC[C@@H](C2)N3C(=O)CCc2c[nH]c3ccccc23)cn1 (some centres not stated) do in these assays?
Pf Dd2 inh: inactive

Results for FC(F)(F)CN1C2CCC1CN(c1cc(Cl)ncn1)C2 ?
Pf Dd2 inh: 11%

What do the screens show for `COC[C@@H]1CN(S(=O)(=O)c2cccc(OC)c2)C[C@H]1C(N)=O`?
Pf Dd2 inh: 4%

Results for CN(CC(=O)NCC1CCN(c2cnn(C)c(=O)c2)C1)C1CCNCC1 (configuration not stated) ?
Pf Dd2 inh: -1%

What do the screens show for `O=C(NC[C@H]1Cn2c(-c3ccc4c(c3)OCCO4)cnc2CO1)C1CC1`?
Pf Dd2 inh: -8%[44.1 µM]

What do the screens show for `COc1ccc(CN2CC(Oc3ccccc3C(=O)NC3CC3)C2)cc1OC`?
Pf Dd2 inh: inactive

How did COc1ccc(-c2ccnc3nc(-c4ccccc4OC)nn23)c(F)c1 do in these assays?
Pf Dd2 inh: -20%

Results for Cc1cccc(N2CCN(c3ncnc4onc(C)c34)CC2)c1C ?
Pf Dd2 inh: -5%

What do the screens show for `CSc1ccc(Cn2nnc(C(=O)Nc3ccc(C)cc3Cl)c2N)cc1`?
Pf Dd2 inh: 2%

What do the screens show for `CC1=C(C(=O)Nc2ccc(C)cc2C)C(c2cccs2)n2nc(SCc3cccc(C)c3)nc2N1` (configuration not stated)?
Pf Dd2 inh: -7%

How did Cc1noc(C)c1[S+](=O)([O-])N1CCC2(CC1)CC(=O)Nc1ccccc1O2 do in these assays?
Pf Dd2 inh: -23%

Results for CCOCc1nc(C2CCCN2S(=O)(=O)c2c(C)noc2C)no1 (configuration not stated) ?
Pf Dd2 inh: -19%

What do the screens show for `CCOC(=O)C1CCN(C(=O)c2cc(-c3ccncc3)cn2Cc2ccccc2C)CC1`?
Pf Dd2 inh: 6.3µM*

Results for CC(=O)N1CCN(C(=O)c2ncoc2C2CC2)CC(O)C1 (configuration not stated) ?
Pf Dd2 inh: -8%

Results for Cn1c(=O)c2c(-c3ccccc3Cl)n(-c3cc(Cl)ccc3O)cc2n(C)c1=O ?
Pf Dd2 inh: 7.9µM*

What do the screens show for `COc1ccc(CNC(=O)Cn2c(-c3ccccc3)nc(C)c(CCO)c2=O)cc1`?
Pf Dd2 inh: -17%

How did CN1C(=O)COC[C@@H]1[C@H](O)c1ccc(NC(=O)C2CCC2)cc1 do in these assays?
Pf Dd2 inh: inactive

What do the screens show for `Fc1ccc(-c2ccc3ncc(Nc4ccc5c(c4)OCO5)n3n2)cc1`?
Pf Dd2 inh: inactive

Results for COc1ccccc1C(=O)NC1CCCc2c1[nH]c1ccccc21 (configuration not stated) ?
Pf Dd2 inh: -22%

How did CCOc1ccc(NC(=O)C2CCN(S(=O)(=O)c3c(C)noc3/C=C/c3c(C)cc(C)cc3C)CC2)cc1 do in these assays?
Pf Dd2 inh: 63%

What do the screens show for `C=CCNC(=O)c1coc(COc2ccc3ccc(OC)cc3c2)n1`?
Pf Dd2 inh: inactive

How did Cn1nc(C2CCN(C(=O)c3cccnc3)CC2)c2c1CCOC2 do in these assays?
Pf Dd2 inh: inactive[5.79 µM]

Results for CCn1ncc(N2CCCC(CC(=O)Nc3ccccc3OC)C2)cc1=O (configuration not stated) ?
Pf Dd2 inh: -9%

Results for Cc1sc2c(c1C)c(=O)n(Cc1ccccc1)c(=O)n2Cc1ccc(F)cc1 ?
Pf Dd2 inh: 46%
